Compound activity: PubChem, several laboratories
Shown are actives, neighbours in structure and some others; about 1.3% of the full set was active somewhere.
GLD-1 RNA inh: GLD-1-TGE RNA interaction inhibition (C. elegans); inhibition, % at 5.96 µM; Q17339; purified GLD-1 + fluorescein TGE RNA, fluorescence polarization; AID 2280; 320,000 compounds, 0.44% hits;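 active means percent inhibition above a per-plate cutoff, the plate mean of test compounds plus 3 SD, cut at about 30% in these data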
Target sequence (Q17339 whole entry, looked up): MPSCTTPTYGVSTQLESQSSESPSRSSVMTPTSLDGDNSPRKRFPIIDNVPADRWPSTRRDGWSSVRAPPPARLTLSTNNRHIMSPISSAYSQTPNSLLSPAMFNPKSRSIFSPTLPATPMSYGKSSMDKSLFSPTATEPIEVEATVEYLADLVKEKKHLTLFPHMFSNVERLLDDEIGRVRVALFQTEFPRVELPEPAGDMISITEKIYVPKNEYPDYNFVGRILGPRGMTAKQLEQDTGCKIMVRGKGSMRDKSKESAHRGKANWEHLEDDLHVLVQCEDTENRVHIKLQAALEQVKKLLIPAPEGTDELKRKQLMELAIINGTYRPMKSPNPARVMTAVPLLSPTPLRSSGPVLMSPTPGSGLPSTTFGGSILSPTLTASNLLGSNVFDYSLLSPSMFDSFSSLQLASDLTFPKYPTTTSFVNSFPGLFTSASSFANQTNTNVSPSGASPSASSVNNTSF
MEX-5 binding: C. elegans MEX-5 TCR-2 RNA binding activity; MEX-5/FITC-TCR2 RNA binding, fluorescence polarization; active compounds read low; activity score (negative = inhibition of binding), % at 10 µM; 300,000 compounds, 0.38% hits; AID 1832;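 active means inhibition past about -25% in most replicates, and total fluorescence under double the plate's negative control median, limit read from the data; inconclusive means replicates evenly split on the limit, or fluorescence at least double controls; inactive means too little inhibition in most replicates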
MCL1 BIM primary: disrupts human MCL1 binding to BIM-BH3 peptide | Q07820 | GST-MCL1 / FITC-Bim-BH3 fluorescence polarization | inhibition, % at 10.9 µM | 320,000 compounds, 0.68% hits | AID 2057;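 active means inhibition above the mean inhibition of all tested compounds plus 3 SD, set per campaign, cut at about 40% in these data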;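 further: higher means more loss of mP so more displacement of Bim peptide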
BCLXL inh: blocks human Bcl-xL binding to Bim BH3 peptide; GST-Bcl-xL / FITC-Bim BH3 peptide fluorescence polarization; inhibition, % at 10.9 µM; 320,000 compounds, 0.7% hits; Q07817; AID 2129;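 active means inhibition above the mean of all tested compounds plus 3 SD, cutoff set per campaign, cut at about 30% in these data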;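 further: inhibitors lower millipolarization by displacing the labeled peptide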
EBV gp42 block: EBV gp42 inhibition; Q1HVG2; Fluorescence polarization binding assay, mP read-out; inhibition, % (tested at 21.74 µM); 220,000 compounds, 0.42% hits; AID 1085; in the data active means inhibition above about 50%
BCLXL inh confirm: Bcl-xL (human) inhibition, MCL1 counter-screen confirmation. GST-Bcl-xL / FITC-Bim BH3 peptide FP binding. AID 2166. shares compounds with MCL1 BIM primary. inhibition, % at 10.9 µM. 1,700 compounds, 54% hits;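 active means inhibition above a cutoff equal to the mean inhibition of all tested compounds plus 3 SD, cut at about 30% in these data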
MCL1 BIM confirm: MCL1-BIM-BH3 interaction inhibition, confirmation. shares compounds with MCL1 BIM primary. GST-MCL1 / FITC-Bim-BH3 fluorescence polarization. inhibition, % at 10.9 µM. 1,700 compounds, 61% hits;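 active means inhibition above the average of all tested compounds plus 3 SD, cut at about 40% in these data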
GLD1 RNA confirm: GLD-1 TGE RNA interaction inhibition, confirmation | GLD-1/FL-TGE RNA fluorescence polarization, biochemical | shares compounds with GLD-1 RNA inh | AID 2459 | 550 compounds, 10% hits | inhibition, % at 5.96 µM;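 active means average inhibition across triplicates above the hit cutoff set in the primary screen, cut at about 32% in these data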
Hits are given with their value.

Results for CCCCC(=O)N/N=C/c1c(O)n(Cc2ccco2)c(=O)[nH]c1=O ?
GLD-1 RNA inh: inactive; MEX-5 binding: inactive; MCL1 BIM primary: inactive; BCLXL inh: inactive; EBV gp42 block: inactive

How did COC(=O)CCCCC1SCC(NC(=O)c2ccccc2)C1Cl (centres undefined) do in these assays?
GLD-1 RNA inh: 38; MEX-5 binding: inactive; MCL1 BIM primary: 46; BCLXL inh: 48; EBV gp42 block: 53; GLD1 RNA confirm: inactive

What do the screens show for `COc1cc2c(cc1OC)-c1c(OC)c(OC)c(OC)c3ccnc(c13)C2=O`?
GLD-1 RNA inh: 41; MEX-5 binding: -83; MCL1 BIM primary: 55; BCLXL inh: 52; EBV gp42 block: inactive; BCLXL inh confirm: 59; MCL1 BIM confirm: 56; GLD1 RNA confirm: 41

Results for Nc1ccc2nonc2c1[N+](=O)[O-] ?
GLD-1 RNA inh: active; MEX-5 binding: inconclusive; MCL1 BIM primary: active; BCLXL inh: active; EBV gp42 block: 194; BCLXL inh confirm: active; MCL1 BIM confirm: active; GLD1 RNA confirm: 158

Results for CCN(CC)CCN1Cc2ccccc2C1=N ?
GLD-1 RNA inh: 36; MEX-5 binding: inactive; MCL1 BIM primary: inactive; BCLXL inh: 32; EBV gp42 block: inactive; GLD1 RNA confirm: inactive

Results for O=C1CN(O)C(c2ccccc2Cl)=c2cc(Br)ccc2=N1 ?
GLD-1 RNA inh: inactive; MEX-5 binding: inactive; MCL1 BIM primary: inactive; BCLXL inh: inactive

How did CN1C(=O)C(Cc2cccc3ccccc23)C(=O)N(C)C1=O do in these assays?
GLD-1 RNA inh: inactive; MEX-5 binding: inactive; MCL1 BIM primary: inactive; BCLXL inh: inactive; EBV gp42 block: inactive

Results for N#Cc1ccc(/C=C/C(=O)O)cc1 ?
GLD-1 RNA inh: 55; MCL1 BIM primary: inactive; BCLXL inh: inactive; EBV gp42 block: inactive; GLD1 RNA confirm: inactive

How did CNC(=O)Oc1cccc(-c2cn3cc(OC(=O)NC)ccc3n2)c1 do in these assays?
GLD-1 RNA inh: 42; MCL1 BIM primary: inactive; BCLXL inh: inactive; EBV gp42 block: inactive; GLD1 RNA confirm: inactive

What do the screens show for `O=c1ccc2c(O)c3ccoc3cc2o1`?
GLD-1 RNA inh: inactive

How did C[C@]12CCC3C(CC[C@H]4C[C@H](O)CC[C@]34C)C1C[C@H](O)[C@@H]2O (some centres undefined) do in these assays?
GLD-1 RNA inh: inactive
